# Where “and” joins values, the source holds several entries; their conditions need not be identical. Equal entries are not always repeated. Hit rate of the full screen: of about 5,500 compounds, about 2,000 (36%) were called active. Roughly 18% stayed inconclusive and do not appear here. Cut-off read from the data, not from the text of the source: active = normalized growth mostly below about 0.91 (no sharp cut-off); inconclusive = no clear call, values can overlap the other calls; inactive = mostly above about 0.92. This is one part of the list. Where a structure was tested more than once in an assay, its records may differ in their call.
# Assay: chemical genetic growth profiling, strain panel (AID 1159580);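 note: tested at 20 µM; growth read once vehicle control cultures reached saturation at 30 °C; 1 = growth at the plate median or of vehicle wells; lower values mean less growth of the strain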
# Details: S. cerevisiae deletion strains, growth OD
compound,measurement,setting,value
O=c1cc(-c2ccccc2)oc2cc(O)cc(O)c12,normalized growth,"locus YAL013W, strain DEP1, stronger effect = lower value",0.956 (inactive)
same,normalized growth,"locus YAL021C, strain ccr4, stronger effect = lower value",0.968 (inactive) and 0.933 (inactive)
same,normalized growth,"locus YAL026C, strain drs2, stronger effect = lower value",0.911 (inactive) and 0.786 (active)
same,normalized growth,"locus YAL030W, strain snc1, stronger effect = lower value",0.943 (inactive) and 0.913 (active)
same,normalized growth,"locus YBL061C, strain skt5, stronger effect = lower value",0.904 (active)
same,normalized growth,"locus YBR009C, strain hhf1, stronger effect = lower value",0.915 (inactive) and 0.773 (active)
same,normalized growth,"locus YBR021W, strain FUR4, stronger effect = lower value",1.01 (inactive)
same,normalized growth,"locus YBR023C, strain chs3, stronger effect = lower value",1.01 (inactive) and 0.851 (active)
same,normalized growth,"locus YBR171W, strain sec66, stronger effect = lower value",0.953 (inactive) and 0.858 (active)
same,normalized growth,"locus YBR229C, strain ROT2, stronger effect = lower value",0.993 (inactive)
same,normalized growth,"locus YBR231C, strain swc5, stronger effect = lower value",0.938 (inactive) and 0.875 (active)
same,normalized growth,"locus YBR279W, strain paf1, stronger effect = lower value",0.947 (inactive) and 0.922 (active)
same,normalized growth,"locus YCL011C, strain gbp2, stronger effect = lower value",0.937 (inactive) and 0.86 (active)
same,normalized growth,"locus YCL016C, strain dcc1, stronger effect = lower value",1.07 (inactive) and 0.875 (active)
same,normalized growth,"locus YCL029C, strain bik1, stronger effect = lower value",0.911 (inactive)
same,normalized growth,"locus YCL061C, strain MRC1, stronger effect = lower value",0.951 (inactive) and 0.802 (active)
same,normalized growth,"locus YCL069W, strain vba3, stronger effect = lower value",0.978 (inactive) and 0.896 (active)
same,normalized growth,"locus YCR088W, strain abp1, stronger effect = lower value",0.957 (inactive) and 0.923 (inactive)
same,normalized growth,"locus YDL005C, strain med2, stronger effect = lower value",0.961 (inactive) and 0.958 (inactive)
same,normalized growth,"locus YDL035C, strain GPR1, stronger effect = lower value",0.919 (inactive)
same,normalized growth,"locus YDL040C, strain nat1, stronger effect = lower value",1.02 (inactive) and 0.916 (active)
same,normalized growth,"locus YDL074C, strain BRE1, stronger effect = lower value",0.87 (inactive)
same,normalized growth,"locus YDL101C, strain DUN1, stronger effect = lower value",0.987 (inactive)
same,normalized growth,"locus YDL134C, strain PPH21, stronger effect = lower value",0.954 (inactive)
same,normalized growth,"locus YDL185W, strain tfp1, stronger effect = lower value",0.946 (inactive)
same,normalized growth,"locus YDL192W, strain arf1, stronger effect = lower value",0.919 (inactive)
same,normalized growth,"locus YDR001C, strain nth1, stronger effect = lower value",0.96 (inactive) and 0.917 (active)
same,normalized growth,"locus YDR069C, strain doa4, stronger effect = lower value",0.926 (inactive) and 0.919 (inactive)
same,normalized growth,"locus YDR101C, strain arx1, stronger effect = lower value",0.921 (inactive)
same,normalized growth,"locus YDR137W, strain rgp1, stronger effect = lower value",0.675 (active) and 0.533 (active)
same,normalized growth,"locus YDR150W, strain NUM1, stronger effect = lower value",0.973 (inactive)
same,normalized growth,"locus YDR159W, strain sac3, stronger effect = lower value",0.853 (active) and 0.785 (active)
same,normalized growth,"locus YDR162C, strain NBP2, stronger effect = lower value",0.92 (inactive)
same,normalized growth,"locus YDR195W, strain ref2",0.986 (inactive) and 1.15 [resistant] (active)
same,normalized growth,"locus YDR297W, strain sur2, stronger effect = lower value",0.946 (inactive) and 0.907 (active)
same,normalized growth,"locus YDR318W, strain mcm21, stronger effect = lower value",0.902 (active)
same,normalized growth,"locus YDR334W, strain swr1, stronger effect = lower value",0.954 (inactive) and 0.887 (active)
same,normalized growth,"locus YDR335W, strain msn5, stronger effect = lower value",0.957 (inactive) and 0.88 (active)
same,normalized growth,"locus YDR388W, stronger effect = lower value",0.914 (active)
same,normalized growth,"locus YDR392W, strain spt3, stronger effect = lower value",0.595 (active) and 0.401 (active)
same,normalized growth,"locus YDR502C, strain sam2, stronger effect = lower value",0.922 (inactive)
same,normalized growth,"locus YEL003W, strain gim4, stronger effect = lower value",0.952 (inactive) and 0.809 (active)
same,normalized growth,"locus YEL037C, strain rad23, stronger effect = lower value",0.941 (inactive) and 0.911 (active)
same,normalized growth,"locus YEL061C, strain CIN8 (second series), stronger effect = lower value",0.961 (inactive) and 0.888 (active)
same,normalized growth,"locus YEL061C, strain CIN8, stronger effect = lower value",0.967 (inactive)
same,normalized growth,"locus YER015W, strain faa2, stronger effect = lower value",0.936 (inactive) and 0.867 (active)
same,normalized growth,"locus YER016W, strain bim1, stronger effect = lower value",1.07 (inactive) and 0.92 (active)
same,normalized growth,"locus YER110C, stronger effect = lower value",0.945 (inactive)
same,normalized growth,"locus YER111C, strain swi4, stronger effect = lower value",0.97 (inactive) and 0.951 (inactive)
same,normalized growth,"locus YER155C, strain BEM2 (second series), stronger effect = lower value",0.686 (active) and 0.499 (active)
same,normalized growth,"locus YER155C, strain BEM2, stronger effect = lower value",0.969 (inactive)
same,normalized growth,"locus YER167W, strain BCK2, stronger effect = lower value",0.928 (inactive)
same,normalized growth,"locus YFR010W, strain ubp6, stronger effect = lower value",0.931 (inactive) and 0.919 (inactive)
same,normalized growth,"locus YGL078C, strain dbp3, stronger effect = lower value",0.957 (inactive)
same,normalized growth,"locus YGL086W, strain mad1, stronger effect = lower value",0.853 (active)
same,normalized growth,"locus YGL167C, strain pmr1, stronger effect = lower value",0.924 (inactive) and 0.87 (active)
same,normalized growth,"locus YGL173C, strain kem1, stronger effect = lower value",0.858 (active) and 0.891 (active)
same,normalized growth,"locus YGL227W, strain vid30, stronger effect = lower value",0.952 (inactive) and 0.909 (active)
same,normalized growth,"locus YGL240W, strain doc1, stronger effect = lower value",0.797 (active) and 0.631 (active)
same,normalized growth,"locus YGL248W, strain PDE1, stronger effect = lower value",0.949 (inactive)
same,normalized growth,"locus YGL253W, strain hxk2, stronger effect = lower value",0.941 (inactive) and 0.855 (active)
same,normalized growth,"locus YGR078C, strain PAC10, stronger effect = lower value",0.858 (inactive)
same,normalized growth,"locus YGR135W, strain pre9, stronger effect = lower value",0.879 (active)
same,normalized growth,"locus YGR229C, strain SMI1, stronger effect = lower value",0.802 (active)
same,normalized growth,"locus YGR252W, strain gcn5, stronger effect = lower value",0.762 (active)
same,normalized growth,"locus YHR013C, strain ard1, stronger effect = lower value",1.06 (inactive) and 1.1 (inactive)
same,normalized growth,"locus YHR027C, strain rpn1, stronger effect = lower value",0.95 (inactive) and 0.901 (active)
same,normalized growth,"locus YHR030C, strain SLT2, stronger effect = lower value",0.967 (inactive) and 0.884 (inactive)
same,normalized growth,"locus YHR079C, strain IRE1 (second series), stronger effect = lower value",0.92 (active)
same,normalized growth,"locus YHR079C, strain IRE1, stronger effect = lower value",0.862 (inactive)
same,normalized growth,"locus YHR094C, strain hxt1, stronger effect = lower value",0.964 (inactive)
same,normalized growth,"locus YHR129C, strain ARP1, stronger effect = lower value",0.992 (inactive)
same,normalized growth,"locus YHR142W, strain chs7, stronger effect = lower value",0.889 (inactive) and 0.702 (active)
same,normalized growth,"locus YHR200W, strain rpn10, stronger effect = lower value",0.91 (active)
same,normalized growth,"locus YIL066C, strain RNR3, stronger effect = lower value",0.959 (inactive)
same,normalized growth,"locus YIL073C, strain SPO22, stronger effect = lower value",0.854 (inactive)
same,normalized growth,"locus YIL125W, strain kgd1, stronger effect = lower value",0.955 (inactive)
same,normalized growth,"locus YIR030C, strain dcg1, stronger effect = lower value",0.944 (inactive)
same,normalized growth,"locus YJL092W, strain hpr5, stronger effect = lower value",0.954 (inactive) and 0.91 (active)
same,normalized growth,"locus YJL095W, strain BCK1 (second series), stronger effect = lower value",0.942 (inactive) and 0.879 (active)
same,normalized growth,"locus YJL095W, strain BCK1, stronger effect = lower value",0.825 (inactive) and 0.889 (inactive)
same,normalized growth,"locus YJL115W, strain asf1, stronger effect = lower value",0.954 (inactive) and 0.904 (active)
same,normalized growth,"locus YJL129C, strain trk1, stronger effect = lower value",0.816 (active) and 0.603 (active)
same,normalized growth,"locus YJL134W, strain LCB3, stronger effect = lower value",0.991 (inactive)
same,normalized growth,"locus YJL154C, strain vps35, stronger effect = lower value",0.97 (inactive) and 0.918 (active)
same,normalized growth,"locus YJL164C, strain tpk1, stronger effect = lower value",0.909 (active) and 0.811 (active)
same,normalized growth,"locus YJL166W, strain qcr8, stronger effect = lower value",0.891 (active) and 0.741 (active)
same,normalized growth,"locus YJL168C, strain set2, stronger effect = lower value",0.948 (inactive)
same,normalized growth,"locus YJL187C, strain SWE1 (second series), stronger effect = lower value",0.939 (inactive)
same,normalized growth,"locus YJL187C, strain SWE1, stronger effect = lower value",0.952 (inactive) and 0.902 (active)
same,normalized growth,"locus YJR043C, strain POL32, stronger effect = lower value",0.899 (inactive)
same,normalized growth,"locus YJR066W, strain TOR1, stronger effect = lower value",0.883 (inactive)

# Source: PubChem BioAssay AID1159580 (chemical genetic matrix, 2015)
